Measurements reported in PubChem BioAssay AID624297 (National Center for Advancing Translational Sciences (NCATS), 2012).
Values joined by “and” are separate entries in the source; they are usually repeats but may differ in a detail not shown here. Equal entries are not always repeated. Screen size: about 340,000 compounds; about 6,200 (1.8%) were called active. About 10% were inconclusive and are not listed. Shown is part of a subset that was picked to be rich in actives. Values without a mark were called inactive. Calls follow the shape of the dose curve; as a rule, active = well fitted activation curve with a large enough effect; inconclusive = small, poorly fitted or top-dose-only effect; inactive = no such curve, though single readings can be large or run the other way.

assay: A quantitative high throughput screen for small molecules that induce DNA re-replication in SW480 colon adenocarcinoma cells.; also: nearly all actives have a fitted effect of over 55% in size; as to re-replication activation: % of control where 0% means no effect; settings: Hoechst DNA content imaging, 48 h; series mostly up to 46.1 µM; re-replication activation: at the top concentration
In short: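 Treated cells incubate 48 hr (37 C, 5% CO2), are stained 40 min with Hoechst, and nuclear fluorescence is enumerated; a rise in nuclei with high DNA signal marks re-replication.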
Potency is read from the fitted curve at half-maximal effect.

| Structure (SMILES) | re-replication activation | Potency |
| --- | --- | --- |
| CCOC(=O)[C@@H]1[C@H]2COc3ccc(Br)cc3[C@H]2N2C(=O)N(c3ccc(C)cc3)C(=O)[C@@]12C | -2.23% |  |
| O=C(Nc1ccc(C2CC2(Cl)Cl)cc1)c1cccc([N+](=O)[O-])c1 (stereo unspecified) | 13% |  |
| Cc1c(C(=O)Nc2ccccn2)oc2ccc(Br)cc12 | -1.8% |  |
| C=CCn1c(SCc2ccccc2)nc2c1c(=O)[nH]c(=O)n2C | 3.01% |  |
| COc1cccc(/C=N/NC(=O)c2[nH]nc3c2CCc2ccccc2-3)c1O |  | 3.26 µM (active) |
| CC(C)c1cc(N=O)cc(C(C)C)c1O | 7.87% |  |
| CC(C)(C)OC(=O)c1c(N)n(CCCN2CCCC2=O)c2nc3ccccc3nc12 | -6.4% |  |
| CCOc1ccccc1N1CCN(C(=O)c2ccc3[nH]c(C)c(C)c3c2)CC1 |  | 18.4 µM (active) |
| C#CCOCCOCCOCCNc1nc(N2CCN(C(=O)[C@H](CCCN=C(N)N)n3cc(C(N)[C@@H](C)CC)nn3)CC2)nc(N2CCN(C(=O)[C@H](CO)n3cc([C@@H](N)C(C)C)nn3)CC2)n1 (stereo partly specified) | -3.08% |  |
| NC(=O)c1ccc(NC(=O)COC(=O)c2c3c(nc4ccccc24)/C(=C\c2ccc4c(c2)OCO4)CCC3)cc1 |  | 7.31 µM (active) |
| O=C(COC(=O)c1c2c(nc3ccccc13)/C(=C\c1cccs1)CCC2)Nc1ccccc1Cl |  | 14.6 µM (active) and 13 µM (active) |
| O=C1/C(=C\c2ccc([N+](=O)[O-])cc2)CS(=O)(=O)C/C1=C/c1ccc([N+](=O)[O-])cc1 |  | 4.11 µM (active) |
| O=C(CCl)Nc1ccc(Sc2ccc(NC(=O)CCl)cc2)cc1 |  | 4.61 µM (active) |
| Cc1ccc(S(=O)(=O)Nc2ccc(F)c(S(=O)(=O)N3CCOCC3)c2)cc1 | 2.24% |  |
| O=c1oc2ccccc2cc1-c1cn(-c2ccccc2)c(=S)[nH]1 |  | 9.2 µM (active) |
| COc1cc(NC(=O)COC(=O)c2ccc([N+](=O)[O-])s2)cc(OC)c1OC | -3.57% |  |
| CCN(C[C@H]1N[C@@](CC)(C(=O)OC)[C@H]2C(=O)N(C)C(=O)[C@@H]12)C(=O)Nc1ccc(F)cc1 | -61.2% |  |
| CC(=O)OCC(=O)C1(O)CCC2C3CC(C)C4=CC(=O)CCC4(C)C3C(O)CC21C (stereo unspecified) | -2.38% |  |
| CS(=O)(=O)c1sc2nc(-c3ccccc3)cc(-c3ccccc3)c2c1N |  | 11.2 µM (active) |
| COc1ccc(-c2cc(C(F)(F)F)nc(NCc3cccnc3)n2)cc1 | -5.23% |  |
| C[C@]12CCC(=O)C=C1C=CC1C2CC[C@@]2(C)C1CC[C@@]21CCC(=O)O1 (stereo partly specified) | 1.11% |  |

| Structure (SMILES) | re-replication activation | Potency |
| --- | --- | --- |
| Cc1c[n+]([O-])ccc1[N+](=O)[O-] | 13.5% |  |
| Cc1c(NS(=O)(=O)c2cccc(C(=O)Nc3ccc(SC(F)F)cc3)c2)c(=O)n(-c2ccccc2)n1C | 4.95% |  |
| CC(=O)Nc1nonc1-c1nc2ccccc2n1Cc1ccccn1 | -18.9% |  |
| NC(=O)C1CCN(C(=O)c2cc(S(=O)(=O)N3CCN(c4ccccc4)CC3)ccc2Cl)CC1 | -14.1% |  |
| Cc1cc(NC(=O)CSCC(=O)NC(C)c2ccccc2)no1 (stereo unspecified) | -14.6% |  |
| CCOc1cc(-c2cc(-c3ccc(NC(C)=O)cc3)nc(N)c2C#N)ccc1O | 15.1% |  |
| O=C(O)c1ccc(S(=O)(=O)c2ccccc2)s1 | 2.18% |  |
| CC(C)Sc1nc(N)nc2c1ncn2C1OC(CO)C(O)C1O (stereo unspecified) | -2.18% |  |
| CC(=O)N(O)CCCCCNC(=O)CCC(=O)N(O)CCCCCNC(=O)CCC(=O)N(O)CCCCCNC(=O)CCC(=O)O | -1.74% |  |
| O=C1C[C@@H]2c3c(cccc3CN1Cc1ccccc1)C[C@@H](O)[C@H]2O | -3% |  |
| CC(NC(=O)c1ccccc1)C(=O)Nc1ccccc1 (stereo unspecified) | -2.85% |  |
| CN(C(=O)c1cccc(NC(=O)Cc2ccc(NC(=O)C3CCN(C(=O)C4CCCCC4)CC3)cc2)c1)C1CCC1 | 10.8% [at 9.22 µM] |  |
| NC(=O)c1ccc(N2CCCC2)nc1 | -1.87% |  |
| O=C(CSc1nc2ccccc2c(=O)n1Cc1ccc(F)cc1)NCC1CCCO1 (stereo unspecified) | -1.49% |  |
| COc1cc2c(cc1OC)C1C(=O)c3cc(OS(C)(=O)=O)c(OC)cc3C1N(C)C2=O (stereo unspecified) |  | 7.31 µM (active) |
| Cc1cccc(CC2(O)C(=O)Nc3ccccc32)n1 (stereo unspecified) | -0.661% |  |
| CC12CCCCC1=CC(=O)CC2 (stereo unspecified) | 0.335% |  |
| O=C(COc1ccccc1F)Nc1nc(-c2ccccn2)cs1 | 1.18% |  |
| Cc1cccc2cc3c(N)c(C(=O)N4CCCc5ccccc54)sc3nc12 |  | 5.17 µM (active) |
| CC1CCCCC12NC(=O)N(CC(=O)N1CCN(c3ccccc3)CC1)C2=O (stereo unspecified) | -15% |  |
| CCOc1ccc(CCNC(=O)COC(=O)C2CCN(S(=O)(=O)c3ccccc3)CC2)cc1OCC | -32.9% |  |

| Structure (SMILES) | re-replication activation | Potency |
| --- | --- | --- |
| COc1ccc(C(=O)N/N=C2\CCS(=O)(=O)c3ccc(F)cc32)cc1OC |  | 10.3 µM (active) |
| CCN1CCN(C(=O)CSc2ccc(C)cc2)CC1 | -1.89% |  |
| OCC1(CCOc2ccccc2)CCN(Cc2cn[nH]c2-c2ccccc2)CC1 | -13.6% |  |
| COC(=O)CC(CC(=O)OC)n1cccc1 | 0.407% |  |
| O=C(Oc1ccc(Br)cc1)c1cccnc1 | -2.56% |  |
| COc1ccc(OC)c2[nH]c(=O)c(CCNC(=O)C(C)(C)C)cc12 | -5.04% |  |
| C#CCOCCOCCOCCNc1nc(N2CCN(C(=O)Cn3cc(CCO)nn3)CC2)nc(N2CCN(C(=O)[C@H](CCCCN)n3cc(CCCC)nn3)CC2)n1 | 7.81% [at 9.22 µM] |  |
| NC(=O)c1ccccc1N(Cc1ccccc1)S(=O)(=O)c1ccccc1 | 0.226% |  |
| NC(=O)c1ncn([C@@H]2O[C@H](CN=C3NS(=O)(=O)c4ccccc43)[C@@H](O)[C@H]2O)n1 | -0.422% |  |
| O=C1COc2c1ccc(O)c2O | 11.9% |  |
| Cc1cn(C2CC(O)C(CO)O2)c(=O)n(CCCc2ccccc2)c1=O (stereo unspecified) | -5.17% |  |
| CCOC(=O)c1c(S(=O)(=O)Nc2ccc(CN3CCC(C)CC3)cc2)c(C)n(C)c1C | 1.49% |  |
| Cc1cccc(-n2ncc3c(=O)[nH]c(SCC(=O)Nc4cc(C)on4)nc32)c1 | -3% |  |
| CN(C)c1nc(Nc2ccc(Cl)c(Cl)c2)nc(N(C)C)n1 |  | 23.1 µM (active) |
| Cc1ccc(NC(=O)CN(C)C(=O)c2ccc(Cl)c(S(=O)(=O)NCc3ccco3)c2)cc1 | -11.7% |  |
| Cc1cc(C)nc(N/N=C/c2ccncc2)n1 | -5.1% |  |
| Clc1ccc(CN2CCN(/N=C/c3cccnc3)CC2)cc1 | -3.04% |  |
| CCOC(=O)C1=CN(Cc2ccc(Br)cc2)S(=O)(=O)NC1C (stereo unspecified) | -17.8% |  |
| Cc1cc(C)nc(N/N=C/c2c(C)oc3ccccc23)n1 | 4.88% |  |
